The values that follow come from PubChem BioAssay.

A number with no mark means an inactive call. No rule for the calls is given here.

In this experiment the target is Pantothenate synthetase (Mycobacterium tuberculosis (strain ATCC 25618 / H37Rv)) (UniProt P9WIL5). Put plainly: Coupled enzyme confirmation of inhibitors against recombinant Mtb PanC (AID 375).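 Also: 0% = full reaction with vehicle and 100% = no enzyme background.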 As to conditions: coupled enzyme assay; at 10 µM, hits give high values.
Sequence of Pantothenate synthetase (Mycobacterium tuberculosis (strain ATCC 25618 / H37Rv)) (P9WIL5 whole entry, looked up): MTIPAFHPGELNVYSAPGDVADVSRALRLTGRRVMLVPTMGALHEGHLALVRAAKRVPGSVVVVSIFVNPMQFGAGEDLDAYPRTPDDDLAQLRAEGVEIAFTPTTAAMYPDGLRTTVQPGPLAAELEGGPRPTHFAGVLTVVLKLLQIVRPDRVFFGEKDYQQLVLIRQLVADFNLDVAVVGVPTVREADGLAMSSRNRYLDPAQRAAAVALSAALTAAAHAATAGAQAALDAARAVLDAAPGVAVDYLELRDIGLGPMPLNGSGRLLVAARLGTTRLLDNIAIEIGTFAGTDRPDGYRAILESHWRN
On to `COc1ccc(S(=O)(=O)Nc2cc(C)on2)cc1OC`, for which the inhibition was 0%.

Turning to `COc1ccc(-c2nn3c(-c4ccncc4)nnc3s2)cc1OC`, the inhibition was 0%.

In the case of `CC(=O)[C@@]1(O)CC[C@H]2[C@@H]3C[C@H](C)C4=CC(=O)C=C[C@]4(C)[C@@]3(F)[C@@H](O)C[C@@]21C`, the inhibition was 6%.

Consider `O=c1cc(CSc2ccccn2)c2ccccc2[nH]1`, for which the inhibition was 3%.

As for `COc1cc(-n2nc(C)c3c2OC(N)=C(C#N)C3c2ccccc2)c(Cl)c(Br)c1O` (centres undefined), the inhibition is 9%.

As to `Cc1cn(C2CC3OCC3O2)c(=O)[nH]c1=O` (centres undefined), the inhibition was 0%.

For the compound `COc1cccc(CNC(=O)C2CCN(S(=O)(=O)c3ccc(F)cc3)CC2)c1`, the inhibition was 8%.

`O=S(c1ccsc1)c1ccsc1`: the inhibition was 0%.

Take `O=C1c2ccccc2C(=O)N1Cc1nc2ccccc2c(=O)n1CCN1CCOCC1`: the inhibition was 1%.

As to `CN1C(=O)CSc2ccc(NC(=O)N3CCN(c4ccccn4)CC3)cc21`, the inhibition is 8%.

Turning to `Cn1cc(Cl)c(C(=O)N(Cc2ccccc2)c2ccccn2)n1`, the inhibition is 0%.

For the compound `CCOC(=O)N1CCC(N2C(=O)c3ccccc3C2Nc2cc(Cl)c(OC)cc2OC)CC1` (centres undefined), the inhibition was 0%.

Regarding `COCC(=O)N(Cc1nc2ccccc2c(=O)[nH]1)Cc1cccs1`, the inhibition is 0%.

For the compound `c1ccc2c(c1)CCCC2C1=NCCN1` (centres undefined), the inhibition is 0%.

With `CCOC(=O)C1=C(CN2CCOCC2)NC(=O)NC1c1cc(C)ccc1C` (centres undefined), the inhibition was 2%.

In the case of `Cc1ccccc1CSCC(=O)c1c(N)n(C)c(=O)n(C)c1=O`, the inhibition is 2%.

For `C=CCOc1cccc(C2/C(=C(\O)c3ccc(F)cc3)C(=O)C(=O)N2CCN(C)C)c1` (centres undefined), the inhibition is 0%.

For the compound `O=C(O)c1cc(/C=N\O)ccc1OCc1ccccc1`, the inhibition is 3%.

On to `Nc1nc(-n2cnnc2)nn1-c1ccccc1`, for which the inhibition is 0%.

As for `CC1CCN(C(=O)CSc2nnc(-c3cccnc3)n2C2CCCCC2)CC1`, the inhibition is 0%.

Take `CCOC(=O)C1CCN(C(=O)CSc2cc(=O)n(CC)c3ccccc23)CC1`: the inhibition is 4%.

Turning to `O=C(c1ccco1)N1CCN(C(=O)c2cc3c(s2)-c2ccccc2OC3)CC1`, the inhibition is 11%.

`Cc1cccc2cc(COC(=O)C(C)(C)C)c(=O)[nH]c12`: the inhibition is 0%.

As for `Oc1cnc2ccccc2c1CN1CCOCC1`, the inhibition was 4%.

By inhibition is commonly meant the change of the read-out against control, counted positive when it falls.
